NPR2 activator: GC-B (human) receptor activation; P20594; HEK293-GC-B cells, CNP EC30, cGMP TR-FRET; 0% at EC30 CNP, 100% saturating CNP; activation, % at 10 µM; 370,000 compounds, 0.11% hits; AID 1920062;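 active means activation at 10 µM reaching about 35% in either raw or pattern-adjusted values, limit read from the data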
ADAM10 inh: ADAM10 inhibition, QFRET primary screen | O14672 | recombinant ADAM10, EDANS/DABCYL FRET peptide cleavage, 3 h | inhibition, % at 7 µM | 370,000 compounds, 0.62% hits | AID 720582;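 active means inhibition above a per-campaign cutoff equal to the mean of compounds falling between control-based bounds plus 3 SD, cut at about 20% in these data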
KLK7 zymogen act: activates the human kallikrein-7 zymogen; 370,000 compounds, 0.9% hits; activation, % at 7 µM; AID 652039; purified proKLK7, EDANS-DABCYL substrate fluorescence; 100% is mature enzyme control, 0% vehicle; P49862;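 active means activation above the mean of all tested compounds plus 3 SD, computed per campaign excluding outliers beyond control limits, cut at about 13% in these data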
ADAM17 inh: inhibitors of human ADAM17. recombinant ADAM17, EDANS/DABCYL FRET peptide cleavage. inhibition, % at 6.95 µM. 370,000 compounds, 0.83% hits;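 active means inhibition above the mean of compounds lying between control limits plus 3 SD, set per campaign, cut at about 8.5% in these data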
GC-A act: GC-A (human) enzyme activation; P16066; HEK293 GC-A cells, cGMP TR-FRET, EC30 ANP; 0% at EC30 ANP, 100% saturating ANP; activation, % at 10 µM; 370,000 compounds, 0.14% hits; AID 1671463; in the data active means activation above about 40%
ADAM10 counter: inhibits human ADAM10 in ADAM17 exosite counter-screen. recombinant ADAM10, EDANS/DABCYL FRET peptide cleavage, 3 h. inhibition, % at 6.95 µM. shares compounds with ADAM17 inh. 2,900 compounds, 47% hits;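 active means mean inhibition over the triplicate runs exceeds the activity threshold set in the earlier primary screen, cut at about 20% in these data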
ADAM17 confirm: confirmation of inhibitors of human ADAM17; shares compounds with ADAM17 inh; recombinant ADAM17, EDANS/DABCYL QFRET peptide cleavage; inhibition, % at 6.95 µM; 2,900 compounds, 65% hits;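 active means mean inhibition across replicates above the hit cutoff set in the primary screen, cut at about 8.5% in these data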
Hits are given with their value; 0 = inactive; - = no result shown. An excerpt weighted towards active compounds, which were near 2.2% of everything screened.

SMILES | NPR2 activator | ADAM10 inh | KLK7 zymogen act | ADAM17 inh | GC-A act | ADAM10 counter | ADAM17 confirm
CCN(CC)C(=O)CN(c1cc2c(cc1OC)oc1ccccc12)S(=O)(=O)c1ccc(C)cc1 | 0 | 0 | 0 | 16 | 0 | 0 | 0
O=C(NCCc1c[nH]c2ccccc12)OCc1cn(-c2ccc(F)cc2)nn1 | 0 | 0 | 0 | 0 | 0 | - | -
CC(C)NC(=O)N(C)C[C@H]1Oc2ccc(NC(=O)Cc3ccccc3)cc2C(=O)N([C@H](C)CO)C[C@@H]1C | 0 | 0 | 0 | 9.1 | 0 | 0 | 0
Nc1nc(N)c(Br)c(Nc2ccc(Cl)c(Cl)c2)n1 | 0 | 0 | 0 | 10.0 | 0 | 0 | 0
CCOC(=O)c1ccc(N2C(=O)c3n[nH]c(C)c3C2c2ccc(OC)cc2OC)cc1 (stereo not given) | 0 | 0 | 0 | 8.7 | 0 | 0 | 10.2
COc1ccc(C2C3=C(N=C4SCC(=O)N42)c2ccccc2CC3)cc1OC (stereo not given) | 0 | 0 | 0 | 9.3 | 0 | 0 | 0
Cc1ccc(O)c(Cc2cc(C)cc(Cc3cc(C)ccc3O)c2O)c1 | 0 | 0 | 0 | 9.4 | 0 | 29.9 | 13.7
COc1nnc(-c2ccc(C(=O)N3C[C@@H]4C[C@H](C3)c3cccc(=O)n3C4)cc2)c2ccccc12 | 0 | 0 | 0 | 9.6 | 0 | 0 | 0
O=C(CN1CCN(c2ccc([N+](=O)[O-])cc2)CC1)c1ccccc1 | 0 | 0 | 0 | 0 | 0 | - | -
COc1ccc(C2=Nn3c(nnc3-c3ccccc3F)SC2)cc1OC1CCCC1 | 0 | 27 | 0 | 11 | 0 | 24 | 17
COc1cccc(CN(Cc2ccco2)S(=O)(=O)c2ccc(S(=O)(=O)NCc3ccccc3)cc2)c1OC | 0 | 39 | 0 | 14 | 0 | 43 | 24
CN(CCCOC(=O)CC1C=CCC1)C1CN(Cc2cn(Cc3ccccc3Cl)nn2)S(=O)(=O)C1 (stereo not given) | 0 | 0 | 0 | 0 | 0 | - | -
CCc1ccc(OC)c(S(=O)(=O)Nc2ccc(Cc3ccncc3)cc2)c1 | 0 | 0 | 0 | 9.2 | 0 | 0 | 0
Cc1cc(C)c(C)c(S(=O)(=O)N2CCC(C(=O)NCc3cccs3)CC2)c1C | 0 | 0 | 0 | 8.8 | 0 | 0 | 0
COc1ccc2c(c1OC)C(=O)OC2CC(=O)c1ccc(O)c(O)c1 (stereo not given) | 0 | 0 | 0 | 0 | 0 | - | -
CC1(C)CC(=O)c2sc(NS(=O)(=O)c3ccc([N+](=O)[O-])cc3)nc2C1 | 0 | 0 | 0 | 16 | 0 | 22 | 0
O=C(Nc1ccc2c(c1)OCO2)C1Cc2c(-c3ccccc3Oc3ccccc3)ccnc2O1 (stereo not given) | 0 | 0 | 0 | 8.9 | 0 | 20 | 9.7
COC(CNC(=O)[C@H](Cc1c[nH]c2ccccc12)NC1(C(=O)NC2CCCCC2)CCCCC1)OC | 0 | 0 | - | 0 | 0 | - | -
CC(C)(C)S(=O)(=O)/C(C#N)=C/c1cccn1S(=O)(=O)c1ccccc1 | 0 | 0 | 0 | 9.4 | 0 | 24 | 12
CCOC(=O)CNC(=O)CSc1nc(-c2ccc(OC)cc2)ns1 | 0 | 0 | 0 | 0 | 0 | - | -
COc1ccc(C(=O)NC(=S)NNC(=O)c2cnccn2)cc1 | 0 | 0 | 0 | 0 | 0 | - | -
CC(=O)N[C@@H]1C[C@@H]2O[C@H](CO)CC[C@@H]2O[C@@H]1CCc1ccc(-c2ccc(F)cc2)cc1 | 0 | 0 | 0 | 0 | 0 | - | -
CCCCCC(=O)N1CC2(CC(c3cccc(NC(=O)CC(c4ccccc4)c4ccccc4)c3)=NO2)C[C@@H]1C(N)=O (stereo not given in full) | 0 | 0 | 0 | 9.6 | 0 | 29.0 | 17.6
CCOC(=O)CC[C@@H]1CC[C@]2(CCCN(Cc3ccc(Cl)cc3)C2)O1 | 0 | 0 | 0 | 0 | 0 | - | -
Cc1ccc(S(=O)(=O)NCC(=O)OCc2cc(=O)oc3c(C)c(C)ccc23)cc1C | 0 | 0 | 0 | 0 | 0 | - | -
SMILES | NPR2 activator | ADAM10 inh | KLK7 zymogen act | ADAM17 inh | GC-A act | ADAM10 counter | ADAM17 confirm
COc1ccc(CNC(=O)COc2cc3c(c4oc(=O)cc(C)c24)CCC(C)(C)O3)cc1 | 0 | 0 | 0 | 0 | 0 | - | -
CC(C)CNS(=O)(=O)CC1NCc2cc3c(cc21)OCO3 (stereo not given) | 0 | 0 | 0 | 0 | 0 | - | -
O=C(NCCc1ccccc1)OCc1cn(Cc2ccccc2F)nn1 | 0 | 0 | 0 | 0 | 0 | - | -
CCOC(=O)CC[C@H]1CC[C@]2(CCCN(C(=O)c3ccco3)C2)O1 | 0 | 0 | 0 | 0 | 0 | - | -
O=[N+]([O-])c1ccc(C(O)C(CO)NC(=S)Nc2ccccc2)cc1 (stereo not given) | 0 | 0 | 0 | 8.8 | 0 | 0 | 0
COc1ccc(C(=S)N2CCN(c3ccccc3C)CC2)cc1 | 0 | 0 | 0 | 9.4 | 0 | 0 | 0
Cc1ccc(C(O)c2ncc(-c3cccc(C(F)(F)F)c3)[nH]2)c(C)c1 (stereo not given) | 0 | 0 | 0 | 0 | 0 | - | -
O=C(/C=C/c1ccccc1)NNC(=O)c1cccs1 | 0 | 0 | 0 | 0 | 0 | - | -
COC(=O)c1ccc(CCc2cc(O)c(Br)cc2O)cc1 | 0 | 0 | 0 | 8.9 | 0 | 0 | 0
Cc1cccc(NC(=S)N=Nc2c(O)[nH]c3ccccc23)c1 | 0 | 0 | 0 | 9.9 | 0 | 27 | 13
Cc1cc(C)cc(N(CC(=O)NC2CCC(C)CC2)S(=O)(=O)c2cccs2)c1 (stereo not given) | 0 | 0 | 0 | 0 | 0 | - | -
COc1cccc2cc(C(=O)NCC3CCCO3)c(=O)oc12 (stereo not given) | 0 | 0 | 0 | 0 | 0 | - | -
C[C@H]1[C@@H](C(=O)N2CCCC2)Cc2nc3ccccc3nc2C[C@@H]1c1ccccc1 | 0 | 0 | 0 | 0 | 0 | - | -
CC(C)C[C@H](NC(=O)c1nc[nH]c1C(=O)NC(c1ccccc1)c1ccccc1)C(=O)OC(C)(C)C | 0 | 0 | 0 | 0 | 0 | - | -
COc1ccc(C(=O)OCCCN(C)C2CN(Cc3cn(Cc4ccccc4C(F)(F)F)nn3)S(=O)(=O)C2)cc1OC (stereo not given) | 0 | 0 | 0 | 0 | 0 | - | -
COc1c(C(CC(C)C)OC(C)=O)ccc2c1C(=O)OCc1cc(C)cc(O)c1O2 (stereo not given) | 0 | 0 | 0 | 11.8 | 0 | 26.8 | 15.8

Bioassay records from PubChem BioAssay.
